These results are taken from PubChem BioAssay (NCI).

Compounds without any hit were thinned out: in the full panel of roughly 79,000, 15% have a hit. A number with no mark means an inactive call. The source made the active and inactive calls. Rule as the data show it: active = growth inhibition above about 70%; inactive = the rest.

This assay is described as follows: NCI Yeast Anticancer Drug Screen. Data for the bub3 strain (AID 167). Conditions: S. cerevisiae bub3 mutant strain, at 5.0 µM (retest, dose inferred, filed as 0.5), active compounds read high. The method in brief: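 Growth of a checkpoint-deficient yeast mutant is measured after compound exposure. Values represent inhibition relative to vehicle.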
Turning to `S=c1sc2c(s1)SCCOCCOCCOCCS2`, the growth inhibition was 4%.
`N#Cc1cn(-c2c3ccccc3nc3ccccc23)c(=O)[nH]c1=O`: the growth inhibition was 15%.
Under `O=C1C=C(c2ccccc2)O/C1=C\C(=O)c1ccc(Cl)cc1` stands 22%; under `O=c1[nH]c2cc(Cl)ccc2nc1/C=C(\O)c1ccc(N2CCN(c3ccc(/C(O)=C/c4nc5ccc(Cl)cc5[nH]c4=O)cc3)CC2)cc1`, 19%; under `O=C1Oc2ccccc2C(=O)/C1=C/N1C(=O)/C(=C/c2ccccc2)NC1=S`, -6%.
For `CN(C)/C=C(\C(=O)c1ccccc1)n1nc(-c2ccccc2)cc1-c1ccccc1`, the growth inhibition is -3%.
Under `O=C1C(=O)c2ccccc2C(O)=C1Sc1ccccc1` stands 15%.
In the case of `O=C(c1c(F)c(F)c(F)c(F)c1F)n1c(=S)n(C(=O)c2c(F)c(F)c(F)c(F)c2F)c2ccccc21`, the growth inhibition is 2%.
Under `CCCCNCCC1(c2ccccc2)C(=O)Oc2ccccc21` (stereo not given) stands -5%; under `COc1cc(/C=C/c2cc[n+](C)cc2)ccc1O`, 0%; under `c1ccc(-c2ccc(-c3ccc(C4=NCCN4)cc3)o2)cc1`, 4%.
Regarding `CCCCCCCCCCCCCCNC(=O)C[N+](C)(C)Cc1ccccc1`, the growth inhibition is 99% (active).
As to `NC(CSSCC(N)C(=O)Nc1ccc2ccccc2c1)C(=O)Nc1ccc2ccccc2c1` (stereo not given), the growth inhibition is 37%.
Under `O=C(OCc1ccccc1)C(O)c1ccccc1` (stereo not given) stands -3%; under `CC(=O)CC1(O)C(=O)Nc2ccc(Br)cc21` (stereo not given), 6%.
Under `S=C(S)NCCN1CCNCC1` stands -6%.
For the compound `CCCCCCCC(=O)N1CCCCC1CC` (stereo not given), the growth inhibition was -53%.
On to `O=C1CCCC1C(=O)OC1CCCC1` (stereo not given), for which the growth inhibition is 24%.
For `CCN1CCC(O)(/C=C/c2cccc(C)c2)C(C(=O)/C=C/c2cccc(C)c2)C1` (stereo not given), the growth inhibition is 95% (active).
Turning to `O=C(SCCCc1ccccc1)c1cc([N+](=O)[O-])cc([N+](=O)[O-])c1`, the growth inhibition is 98% (active).
Consider `O=C1C(=O)C2CC3(CC1N2Cc1ccccc1)OCCO3`, for which the growth inhibition was -10%.
With `CNc1cc(SC)nc(N)n1`, the growth inhibition was -1%.
For `Clc1ccc(Cl)c(SCCCN2CCNCC2)c1`, the growth inhibition was 18%.
On to `CC(C)C(Cl)CC/C(CBr)=C(\Cl)CCl` (stereo not given), for which the growth inhibition was 23%.
`O=C(O)CNc1ccc2c(c1)Cc1cc(Br)ccc1-2`: the growth inhibition is -1%.
